The source of these data is the supplement of paper PMC7366291.

The structures appear in SMILES notation. Where a name gives a salt, the structure may show the parent alone. ± gives the standard deviation of the averaged measurements.

The test system of one assay is Danio rerio Tg(wt1b:EGFP) embryo, pronephros. Briefly: fraction of imaged embryos annotated as normal kidney; higher = less nephrotoxic; extreme values may be limits of the assay. The settings on record: 25 µM; exposure: 24-48 hpf. The method in brief:
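The value given is the share of embryos in each treatment scored as having a normal kidney. To obtain it, dechorionated Tg(wt1b:EGFP) zebrafish embryos were treated from 24 to 48 hpf at 28.5°C with 25 μM compound in 0.5% DMSO, in 5 mM HEPES-buffered E3 with 0.003% PTU. Pronephroi were imaged by widefield fluorescence (470 nm, 10 z-slices), and every embryo was annotated by hand from maximum projections.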
`CC(C)C(=O)Nc1ccc([N+](=O)[O-])c(C(F)(F)F)c1` [Flutamide]: the “fraction of imaged embryos annotated as normal kidney” value (“fraction of imaged embryos annotated” below) is 0.667. Regarding `CC(CNC1CCCCC1)OC(=O)c1ccccc1` (configuration not stated) [Hexylcaine hydrochloride], the “fraction of imaged embryos annotated” value worked out at 0.857.

Consider `CNCCC(Oc1ccccc1OC)c1ccccc1` (configuration not stated) [Nisoxetine hydrochloride], for which the “fraction of imaged embryos annotated” value stood at 0.833.

The next assay has the same test system. Briefly: pronephric angle neck segment to proximal convoluted tubule (mean of left and right), fold change vs DMSO control; higher = larger pronephric angle. The note with it: 25 µM; exposure: 24-48 hpf. The method in brief: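 Using a Fiji macro, distances and angles were calculated from 16 reference points set by hand on maximum projections of pronephroi imaged dorsally (470 nm, 10 z-slices) in agarose-filled 96-well plates. The dechorionated Tg(wt1b:EGFP) zebrafish embryos had received 25 μM compound in 0.5% DMSO in HEPES-buffered E3 with 0.003% PTU from 24 to 48 hpf at 28.5°C. Values more than 2 SD from a feature's mean were excluded. Each feature appears as a fold change over the mean of DMSO-treated embryos from the same day.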
Take `CCOC(=O)C1=C(C)NC(C)=C(C(=O)OC)C1c1cccc([N+](=O)[O-])c1` (configuration not stated) [Nitrendipine]: the “pronephric angle neck segment” value was 1.29 ± 0.044. In the case of `CC(=O)N(CC(O)CO)c1c(I)c(C(=O)NCC(O)CO)c(I)c(C(=O)NCC(O)CO)c1I` (configuration not stated) [Iohexol], the “pronephric angle neck segment” value was determined as 0.962 ± 0.069. For `CCN1CCN(C(=O)N[C@@H](C(=O)N[C@@H]2C(=O)N3C(C(=O)O)=C(CSc4nnnn4C)CS[C@H]23)c2ccc(O)cc2)C(=O)C1=O` [Cefoperazone dihydrate], the “pronephric angle neck segment” value is 1.046 ± 0.0064. Turning to `CCN(CC)CCNC(=O)c1ccc(N)cc1` [Procainamide hydrochloride], the “pronephric angle neck segment” value was 1.1 ± 0.22. Still for that read-out and setting: for `OC(CCN1CCCCC1)(c1ccccc1)C1CC2C=CC1C2` (configuration not stated) [Biperiden hydrochloride] the value was 1.01 ± 0.022; for `CC(=O)OCC(CCn1cnc2cnc(N)nc21)COC(C)=O` [Famciclovir], 0.9775 ± 0.004; for `CC(C)NCC(O)c1ccc2ccccc2c1` (configuration not stated) [Pronethalol hydrochloride], 1.03 ± 0.06. On to `Cc1cccc(C)c1OCC(C)N` (configuration not stated) [Mexiletine hydrochloride], for which the “pronephric angle neck segment” value was 0.98 ± 0.041. On to `Cc1c(NC(=O)c2cccnc2)c(=O)n(-c2ccccc2)n1C` [Nifenazone], for which the “pronephric angle neck segment” value was 1 ± 0.023.

As to `C[C@]12CC[C@H]3C(=CCc4cc(O)ccc43)[C@@H]1CCC2=O` [Equilin], the “pronephric angle neck segment” value is 1.17 ± 0.015.

For `CC(=O)N[C@@H](CC(C)C)C(=O)O` [N-Acetyl-L-leucine], the “pronephric angle neck segment” value was 0.993 ± 0.013.

For the molecule `CC(=O)O[C@H]1C[C@@]2(C)[C@@H](C[C@@H](O)[C@H]3[C@@]4(C)CC[C@@H](O)[C@@H](C)[C@@H]4CC[C@@]32C)/C1=C(\CCC=C(C)C)C(=O)O` [Fusidic acid sodium salt], the “pronephric angle neck segment” value came to 1.02 ± 0.014. As to `Nc1ccc(S(N)(=O)=O)cc1` [Sulfanilamide], the “pronephric angle neck segment” value amounted to 0.996 ± 0.0089. For `C[C@]12CCC(=O)C=C1C=C[C@@H]1[C@@H]2CC[C@@]2(C)[C@H]1CC[C@@]21CCC(=O)O1` [Canrenone], the “pronephric angle neck segment” value was 1.07 ± 0.031. As for `O=S(=O)(O)c1cc(O)ccc1O` [Ethamsylate], the “pronephric angle neck segment” value came to 0.9847 ± 0.0033. Turning to `Nc1cc(N2CCCCC2)nc(N)[n+]1[O-]` [Minoxidil], the “pronephric angle neck segment” value came to 0.99 ± 0.065. As to `CSc1ccc2c(c1)N(CCC1CCCCN1C)c1ccccc1S2` (configuration not stated) [Thioridazine hydrochloride], the “pronephric angle neck segment” value was determined as 0.9994 ± 0.0046.

Regarding `CC(C)n1c(/C=C/C(O)CC(O)CC(=O)O)c(-c2ccc(F)cc2)c2ccccc21` (configuration not stated) [Fluvastatin sodium salt], the “pronephric angle neck segment” value came out at 1.56 ± 0.093. As to `Nc1nc(N)c2nc(-c3ccccc3)c(N)nc2n1` [Triamterene], the “pronephric angle neck segment” value stood at 0.935 ± 0.046. Regarding `COC(=O)[C@@H]1[C@H]2C[C@H]3c4[nH]c5ccccc5c4CCN3C[C@@H]2CC[C@@H]1O` [Yohimbine hydrochloride], the “pronephric angle neck segment” value amounted to 0.985 ± 0.082. For the molecule `C[C@]12CC[C@@H]3c4ccc(OS(=O)(=O)O)cc4CC[C@H]3[C@@H]1CCC2=O` [Estropipate], the “pronephric angle neck segment” value worked out at 1.02 ± 0.012. `CC(=C(CCO)SSCC1CCCO1)N(C=O)Cc1cnc(C)nc1N` (stereo in doubt) [Fursultiamine Hydrochloride]: the “pronephric angle neck segment” value was 1.005 ± 0.0057. As to `C(=C\c1ccccc1)/CN1CCN(C(c2ccccc2)c2ccccc2)CC1` [Cinnarizine], the “pronephric angle neck segment” value was found to be 0.995 ± 0.045. On the same count and under the same terms, for `CCN[C@H]1CN(CCCOC)S(=O)(=O)c2sc(S(N)(=O)=O)cc21` [Brinzolamide] the value was 1.1 ± 0.069; for `N=C(N)NCc1cccc(I)c1` [Iobenguane sulfate], 1.02 ± 0.035; for `CO/N=C(\C(=O)N[C@@H]1C(=O)N2C(C(=O)O)=C(COC(C)=O)CS[C@H]12)c1csc(N)n1` [Cefotaxime sodium salt], 0.982 ± 0.017. On the same count and under the same terms, the figure for `CC(=O)NC[C@H]1CN(c2ccc(N3CCOCC3)c(F)c2)C(=O)O1` [Linezolid] is 0.936 ± 0.029; for `O=C(CCCN1CC=C(n2c(=O)[nH]c3ccccc32)CC1)c1ccc(F)cc1` [Droperidol] it is 1.04 ± 0.046; for `NC(Cc1cc(I)c(Oc2cc(I)c(O)c(I)c2)c(I)c1)C(=O)O` (configuration not stated) [Thyroxine (L)] it is 1.02 ± 0.029. Consider `Nc1nc(O)c2ncn(CCC(CO)CO)c2n1` [Penciclovir], for which the “pronephric angle neck segment” value was 0.964 ± 0.05. Consider `O=C1NCC2(CCN(CCc3ccccc3)CC2)O1` [Fenspiride hydrochloride], for which the “pronephric angle neck segment” value was 1.09 ± 0.038.

In the case of `Cc1c(N)c(=O)n(-c2ccccc2)n1C` [Ampyrone], the “pronephric angle neck segment” value amounted to 0.97 ± 0.0034. As for `CC1=C(/C=C/C(C)=C/C=C/C(C)=C\C(=O)O)C(C)(C)CCC1` [Isotretinoin], the “pronephric angle neck segment” value worked out at 1.69 ± 0.022. Turning to `CS(=O)(=O)OCCCCOS(C)(=O)=O` [Busulfan], the “pronephric angle neck segment” value came to 0.943 ± 0.034. For the molecule `COc1ccnc(C[S+]([O-])c2nc3cc(OC(F)F)ccc3[nH]2)c1OC` (configuration not stated) [Pantoprazole sodium], the “pronephric angle neck segment” value was 1.062 ± 0.0021.

Turning to `O=C(NC(Cc1cc(=O)[nH]c2ccccc12)C(=O)O)c1ccc(Cl)cc1` (configuration not stated) [Rebamipide], the “pronephric angle neck segment” value was 0.972 ± 0.034.

For the molecule `CC(C)C(=O)Nc1ccc([N+](=O)[O-])c(C(F)(F)F)c1` [Flutamide], the “pronephric angle neck segment” value came to 1.05 ± 0.031.

Take `CC(CNC1CCCCC1)OC(=O)c1ccccc1` (configuration not stated) [Hexylcaine hydrochloride]: the “pronephric angle neck segment” value was 1.09 ± 0.14. `CNCCC(Oc1ccccc1OC)c1ccccc1` (configuration not stated) [Nisoxetine hydrochloride]: the “pronephric angle neck segment” value turned out to be 1.06 ± 0.022.
